# Data taken from PubChem BioAssay AID434961 (Broad Institute, 2010).
# In all, about 7,700 compounds went through this assay and about 15 (0.2%) were called active. Inconclusive results (about 6%) are left out. The list comes from a sample in which actives are over-represented; it also holds similar structures and randomly drawn compounds. Values without a mark were called inactive.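 The calls were made as follows: active = more than half of replicate wells with inhibition above about 18% (limit read from the data, passing the limit was not always enough); inconclusive = exactly half of replicate wells above that limit; inactive = fewer than half of replicates above it.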
# Target: Regulator of chromosome condensation (Homo sapiens) + GTP-binding nuclear protein Ran (Homo sapiens) + Importin subunit beta-1 (Homo sapiens) (UniProt P18754+P62826+Q14974)
# Test: inhibitors of Ran–importin-beta complex formation, primary screen, biochemical, CFP-Ran/YFP-importin-beta FRET, RCC1, cell-free (AID 434961);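 also: 0% = DMSO wells and 100% inhibition = RanGDP control wells on each plate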
# Details: active compounds read high, concentration not given here
row,SMILES,inhibition [%]
1,C[C@@H]1CCCCO[C@@H](CN(C)Cc2ccncc2)[C@H](C)CN([C@@H](C)CO)C(=O)c2cc(NC(=O)c3ccncc3)ccc2O1,5.19
2,Cc1noc(C)c1S(=O)(=O)Nc1ccc2c(c1)CC(=O)N([C@H](C)CO)C[C@@H](C)[C@@H](CN(C)C(=O)NC(C)C)O2,-4.94
3,C[C@@H]1CCCCO[C@@H](CN(C)C(=O)c2ccncc2)[C@@H](C)CN([C@@H](C)CO)C(=O)c2cc(NS(=O)(=O)c3cccs3)ccc2O1,-2.75
4,C[C@@H]1CCCCO[C@@H](CN(C)S(=O)(=O)c2ccc(F)cc2)[C@@H](C)CN([C@@H](C)CO)C(=O)c2cc(NC(=O)C3CCCCC3)ccc2O1,2.57
5,COc1ccc(S(=O)(=O)N(C)C[C@@H]2Oc3ccc(NS(=O)(=O)c4ccc(Cl)cc4)cc3C(=O)N([C@H](C)CO)C[C@@H]2C)cc1,1.93
6,CNC[C@H]1Oc2ccc(NC(=O)NC(C)C)cc2CC(=O)N([C@H](C)CO)C[C@H]1C,-4.07
7,C[C@H](CO)N1C[C@H](C)[C@H](CN(C)C(=O)c2ccncc2)OCCCC[C@H](C)Oc2ccc(NS(=O)(=O)c3ccccc3)cc2C1=O,-1.72
8,C[C@@H]1CN([C@@H](C)CO)C(=O)c2cc(NS(C)(=O)=O)ccc2O[C@@H](C)CCCCO[C@@H]1CN(C)C(=O)Cc1ccccc1,-3.41
9,C[C@@H]1CCCCO[C@@H](CN(C)C(=O)CCC(F)(F)F)[C@H](C)CN([C@@H](C)CO)C(=O)c2cc(NC(=O)CCC(F)(F)F)ccc2O1,-1.98
10,COc1ccc(S(=O)(=O)N(C)C[C@H]2Oc3c(NC(=O)C4CC4)cccc3C(=O)N([C@@H](C)CO)C[C@@H]2C)cc1,-1.54
11,COc1ccc(CN(C)C[C@H]2Oc3ccc(NC(=O)Nc4ccc(C(F)(F)F)cc4)cc3C(=O)N([C@@H](C)CO)C[C@@H]2C)cc1,-6.63
12,C[C@H]1CN([C@@H](C)CO)C(=O)c2cc(NC(=O)C3CC3)ccc2O[C@@H]1CN(C)Cc1ccc(Cl)c(Cl)c1,-5.2
13,C[C@@H]1CN([C@@H](C)CO)C(=O)c2cc(NC(=O)Nc3cccc4ccccc34)ccc2O[C@H]1CN(C)C(=O)Nc1cccc2ccccc12,-2.16
14,COc1ccccc1CN(C)C[C@H]1OCc2cn(nn2)CCCC(=O)N([C@H](C)CO)C[C@H]1C,3.38
15,C[C@@H]1CN([C@@H](C)CO)C(=O)c2cccc(NC(=O)c3cnccn3)c2O[C@H]1CN(C)C(=O)NC1CCCCC1,0.00388
16,C[C@@H]1CN([C@H](C)CO)C(=O)c2cccc(NS(=O)(=O)c3cn(C)cn3)c2O[C@H]1CN(C)C,-0.231
17,CNC[C@H]1Oc2c(NC(=O)Nc3c(C)noc3C)cccc2C(=O)N([C@@H](C)CO)C[C@H]1C,1.31
18,C[C@@H]1CN([C@@H](C)CO)C(=O)Cc2cc(NC(=O)c3ccncc3)ccc2O[C@@H]1CN(C)C(=O)Nc1cccc2ccccc12,2.94
19,C[C@@H]1CN([C@H](C)CO)C(=O)c2cc(NS(=O)(=O)c3ccccc3)ccc2O[C@@H](C)CCCCO[C@@H]1CN(C)Cc1ccc2c(c1)OCO2,-2.27

row,SMILES,inhibition [%]
1,COc1ccc(S(=O)(=O)Nc2ccc3c(c2)CC(=O)N([C@H](C)CO)C[C@H](C)[C@H](CN(C)S(=O)(=O)c2cn(C)cn2)O3)cc1,5.44
2,C[C@@H]1CN([C@H](C)CO)C(=O)c2cc(NC(=O)Cc3ccccc3)ccc2O[C@@H]1CN(C)C(=O)NC1CCCCC1,1.32
3,C[C@H](CO)N1C[C@H](C)[C@H](CN(C)Cc2ccc(Cl)c(Cl)c2)Oc2c(NS(=O)(=O)c3cn(C)cn3)cccc2C1=O,-0.00607
4,C[C@H](CO)N1C[C@H](C)[C@H](CN(C)Cc2ccc3c(c2)OCO3)Oc2c(NC(=O)c3ccncc3)cccc2C1=O,-1.01
5,C[C@H](CO)N1C[C@H](C)[C@H](CN(C)S(=O)(=O)c2cn(C)cn2)OCCCC[C@H](C)Oc2ccc(NC(=O)CCCN(C)C)cc2C1=O,1.98
6,C[C@@H]1CCCCO[C@@H](CN(C)Cc2ccccc2)[C@@H](C)CN([C@H](C)CO)C(=O)c2cc(N(C)C)ccc2O1,-4.07
7,C[C@@H]1CN([C@@H](C)CO)C(=O)CCCn2nncc2CO[C@@H]1CN(C)C,4.43
8,COc1ccc(CN(C)C[C@@H]2Oc3ccc(NC(=O)Nc4ccc(C(F)(F)F)cc4)cc3CC(=O)N([C@H](C)CO)C[C@@H]2C)cc1,1.78
9,C[C@H](CO)N1C[C@H](C)[C@@H](CN(C)Cc2ccc(C(=O)O)cc2)Oc2ccc(NC(=O)NC3CCCCC3)cc2C1=O,-0.0517
10,CC(C)NC(=O)N(C)C[C@H]1Oc2ccc(NC(=O)CCC(F)(F)F)cc2C(=O)N([C@H](C)CO)C[C@@H]1C,-4.13
11,CC(C)NC(=O)Nc1ccc2c(c1)C(=O)N([C@H](C)CO)C[C@H](C)[C@@H](CN(C)Cc1ccc(C(=O)O)cc1)OCCCC[C@@H](C)O2,2.11
12,C[C@H]1CN([C@@H](C)CO)C(=O)c2cccc(NC(=O)c3ccc(-c4nccs4)cc3)c2O[C@H]1CN(C)CC1CC1,1.58
13,C[C@H]1CCCCO[C@H](CN(C)Cc2ccc3c(c2)OCO3)[C@@H](C)CN([C@@H](C)CO)C(=O)c2cc(NC(=O)CCCN(C)C)ccc2O1,-3.94
14,C[C@@H]1CCCCO[C@@H](CN(C)C(=O)C2CCCCC2)[C@@H](C)CN([C@@H](C)CO)C(=O)c2cc(NS(C)(=O)=O)ccc2O1,-4.64
15,Cc1noc(C)c1S(=O)(=O)Nc1cccc2c1O[C@H](CN(C)C(=O)NC1CCCCC1)[C@H](C)CN([C@@H](C)CO)C2=O,-6.51
16,Cc1noc(C)c1S(=O)(=O)N(C)C[C@@H]1Oc2ccc(NC(=O)C3CCCCC3)cc2CC(=O)N([C@@H](C)CO)C[C@@H]1C,-3.61
17,C[C@H]1CCCCO[C@@H](CN(C)Cc2ccncc2)[C@@H](C)CN([C@@H](C)CO)C(=O)c2cc(N(C)C)ccc2O1,1.7
18,C[C@@H]1CN([C@H](C)CO)C(=O)c2cc(NC(=O)c3ccncc3)ccc2O[C@@H]1CN(C)C,0.131
19,COc1ccc(CN(C)C[C@@H]2OCCCC[C@H](C)Oc3ccc(NC(=O)Nc4c(C)noc4C)cc3C(=O)N([C@H](C)CO)C[C@@H]2C)cc1,0.0847

row,SMILES,inhibition [%]
1,CNC[C@@H]1Oc2c(N)cccc2C(=O)N([C@H](C)CO)C[C@@H]1C,-1.12
2,COc1ccc(NC(=O)Nc2ccc3c(c2)C(=O)N([C@@H](C)CO)C[C@H](C)[C@@H](CN(C)S(=O)(=O)c2cn(C)cn2)O3)cc1,1.4
3,CNC[C@@H]1OCCCC[C@@H](C)Oc2ccc(N)cc2C(=O)N([C@H](C)CO)C[C@H]1C,0.828
4,C[C@@H]1CN([C@@H](C)CO)C(=O)c2cc(NC(=O)Nc3ccc4c(c3)OCO4)ccc2O[C@@H]1CN(C)Cc1ccc(C(=O)O)cc1,-3.71
5,C[C@@H]1CCCCO[C@H](CN(C)C)[C@H](C)CN([C@H](C)CO)C(=O)c2cc(NC(=O)Nc3ccc4c(c3)OCO4)ccc2O1,7.53
6,Cc1noc(C)c1NC(=O)Nc1ccc2c(c1)CC(=O)N([C@H](C)CO)C[C@@H](C)[C@@H](CN(C)C(=O)NC(C)C)O2,0.926
7,Cc1noc(C)c1NC(=O)N(C)C[C@H]1Oc2ccc(N(C)C)cc2CC(=O)N([C@@H](C)CO)C[C@H]1C,-0.258
8,C[C@@H]1CN([C@@H](C)CO)C(=O)CCCn2cc(nn2)CO[C@H]1CN(C)C(=O)Nc1ccc(-c2cccs2)cc1,-3.35
9,C[C@@H]1CCCCO[C@@H](CN(C)C(=O)CCC(F)(F)F)[C@H](C)CN([C@@H](C)CO)C(=O)c2cc(NS(=O)(=O)c3ccccc3)ccc2O1,-3.22
10,Cc1noc(C)c1S(=O)(=O)Nc1ccc2c(c1)CC(=O)N([C@@H](C)CO)C[C@@H](C)[C@H](CN(C)C(=O)Nc1ccc(F)cc1)O2,-0.469
11,Cc1noc(C)c1NC(=O)Nc1ccc2c(c1)CC(=O)N([C@H](C)CO)C[C@@H](C)[C@H](CN(C)S(=O)(=O)c1ccccc1)O2,0.923
12,CC(C)NC(=O)N(C)C[C@H]1Oc2ccc(N(C)C)cc2CC(=O)N([C@H](C)CO)C[C@@H]1C,0.831
13,C[C@@H]1CCCCO[C@H](CN(C)C(=O)C2CCCCC2)[C@H](C)CN([C@H](C)CO)C(=O)c2cc(NC(=O)Nc3ccccc3)ccc2O1,1.96
14,C[C@@H]1CCCCO[C@H](CN(C)Cc2ccncc2)[C@H](C)CN([C@H](C)CO)C(=O)c2cc(NS(C)(=O)=O)ccc2O1,0.0179
15,C[C@@H]1CN([C@H](C)CO)C(=O)c2cc(NS(=O)(=O)c3cn(C)cn3)ccc2O[C@@H](C)CCCCO[C@@H]1CN(C)C,-0.00982
16,C[C@H](CO)N1C[C@H](C)[C@H](CN(C)C)Oc2ccc(NS(C)(=O)=O)cc2C1=O,4.53
17,C[C@@H]1CN([C@@H](C)CO)C(=O)c2cc(NC(=O)C3CC3)ccc2O[C@@H]1CN(C)C(=O)Nc1ccccc1,-1.01
18,C[C@H]1CN([C@@H](C)CO)C(=O)CCCn2nncc2CO[C@H]1CN(C)C(=O)Nc1ccccc1F,0.229
